# In all, about 33,000 sequences were measured (“E-score (-0.5 to 0.5)”: median about -0.0034, highest 2% from about 0.25 on). The sample holds the highest values, similar sequences and a random draw of the others, so the mix is not that of the screen.
# Biological target: T1, Yap3 (UniProt P38749)
# T1 sequence: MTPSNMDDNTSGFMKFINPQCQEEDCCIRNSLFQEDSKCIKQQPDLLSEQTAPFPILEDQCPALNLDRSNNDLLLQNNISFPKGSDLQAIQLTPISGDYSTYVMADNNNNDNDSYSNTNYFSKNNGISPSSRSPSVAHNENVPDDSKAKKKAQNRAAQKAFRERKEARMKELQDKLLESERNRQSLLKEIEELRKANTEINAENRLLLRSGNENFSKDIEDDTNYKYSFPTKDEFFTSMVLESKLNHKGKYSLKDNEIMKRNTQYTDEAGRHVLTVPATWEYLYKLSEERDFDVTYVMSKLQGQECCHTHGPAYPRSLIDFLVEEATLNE
# Test: PBM E-score (8-mer binding enrichment) (E-score (-0.5 to 0.5)); higher = stronger / more preferred TF binding
# Conditions: protein concentration: 100 nM; construct: GST-full length
# Method in brief: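 Yeast transcription factors carrying a GST tag, as full-length proteins or DNA-binding domains, were produced by PURExpress in vitro transcription/translation. About 100-200 nM protein was applied to universal all-10-mer Agilent arrays, double-stranded by primer extension on fresh or once-stripped slides. Bound protein was detected with fluorescent anti-GST, and scans were normalised with masliner. The Universal PBM Analysis Suite gave each ungapped eight-base word, pooled with its reverse complement, an E-score, a modified Wilcoxon-Mann-Whitney statistic.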
row,Sequence,PBM E-score
1,AACAATAC,0.0469
2,ACCGCAAA,0.109
3,ATATTATA,0.186
4,GCGGTCGA,0.0757
5,GTAAATAA,0.267
6,ACCCGCAG,-0.0808
7,GTCCGTTA,0.107
8,GCATCATA,0.193
9,ATTGTCTG,0.11
10,GCATTTTA,0.227
11,CAAGTGTG,0.0428
12,GAGAAGTA,0.0274
13,GACATGTA,0.162
14,ATCTTGCA,0.151
15,AATTATGC,0.273
16,AGATAGGC,-0.0411
17,ATTTATTA,0.277
18,GTGTAAGA,-0.0287
19,GGCTACGA,-0.0605
20,GGACGTAA,-0.0155
21,CAGGGTCC,-0.29
22,GCACTTAC,0.0227
23,CTATCATA,0.12
24,GTATGAAC,0.0322
25,GGACGTCA,-0.0403

row,Sequence,PBM E-score
1,AAATAGAA,0.0373
2,TAAGACAA,0.187
3,CATATTAC,0.282
4,GTAATGGA,0.288
5,ATTAGATG,0.261
6,AAATTATA,0.249
7,AGTTAATC,0.0976
8,GTTACTCA,0.161
9,TGTTCTAA,0.256
10,ACGCTCAC,-0.0296
11,GAATAATA,0.292
12,GTTCATAA,0.0365
13,ATAACCTG,-0.0425
14,ACTTTGTA,0.0238
15,CATGATTC,0.0254
16,ACGATTTA,0.312
17,CACTAACA,0.162
18,CAGAACTG,0.157
19,GTATGAGA,0.158
20,CTGTACGA,0.0353
21,ACTGAAAG,0.114
22,ATATATAC,0.299
23,ATTTTACA,0.145
24,CTTATTTA,0.11
25,AATTCGCC,0.125

row,Sequence,PBM E-score
1,CGGATAGC,0.052
2,ACTAATGA,0.264
3,CTAATGTA,0.148
4,CCGCGCGA,0.0991
5,ATAAATTC,0.153
6,AACTTCGG,0.13
7,CTAATCAC,0.271
8,ACAATATA,0.302
9,ACTTAGTG,-0.0604
10,CTATTAAC,0.188
11,ACCTGCTG,0.0821
12,AACATAAC,0.269
13,AAACTAAG,0.186
14,CTCTATAA,0.0647
15,CAAGTACA,-0.0722
16,ATAAAAGG,-0.011
17,CGTATTAA,0.0173
18,CGCGCTTA,0.265
19,ATACCCAG,-0.0813
20,GTTATGAA,0.172
21,ATACATAC,0.0937
22,CGCGATTC,0.198
23,CGCTCAAG,-0.114
24,CGCTAATA,0.0177
25,GATTAGAA,0.0967

row,Sequence,PBM E-score
1,TACTAAAA,0.255
2,TAGAGGCA,-0.0959
3,ACTGACCG,-0.0919
4,ACAAAATA,0.175
5,ACTTATTC,0.162
6,CGAATTTA,0.136
7,GGTACTGA,-0.124
8,AAAAACTC,0.072
9,ACGCTTAT,-0.04
10,ATTTAATG,0.282
11,CGTTTTAA,0.126
12,GACAGAAA,0.183
13,ACTCTAGA,0.0228
14,CACTGAAA,0.0595
15,AGAACAAT,0.221
16,ATAAGCAA,0.137
17,CGTATTTA,0.313
18,AATACAAG,0.24
19,AAGAAGGG,-0.0033
20,ATTAGTCG,0.12
21,CATCGCAC,-0.0244
22,TCCTCTCA,0.0272
23,CACAGGCA,0.0714
24,TTAGTAAA,0.295
25,AGTTTATA,0.205

row,Sequence,PBM E-score
1,CGTAATGA,0.241
2,ATAAAATA,0.298
3,TCGTAGAA,-0.0144
4,ATAGATTA,0.348
5,CTGTAAGC,-0.0121
6,ATCTGGAG,-0.165
7,CAGGAAGC,0.00172
8,CATTGAAC,0.07
9,ATGAATGG,0.268
10,CACCCGAA,0.0804
11,AATAAGAA,0.269
12,ACTAGTTC,0.0926
13,ACTAACAG,0.315
14,ATAAGAAA,0.207
15,AAATCCAC,0.0662
16,CCGCATGC,-0.00346
17,TCACTAAA,0.121
18,ATAAATAA,0.307
19,CTCGGTAA,0.053
20,GCTAATTA,0.279
21,AATCAGAA,0.0468
22,ATTACGCA,0.233
23,AATGCGCG,0.178
24,GTGGTAAA,-0.0974
25,CATTGGTA,0.0377

row,Sequence,PBM E-score
1,CGGAAATA,0.289
2,AAATTAAA,0.319
3,GACTAACA,0.142
4,GCATACGA,-0.062
5,GAGAAACA,0.218
6,CCAGAAAC,0.0139
7,CTTATTTC,0.251
8,AGCCCAGA,-0.0938
9,ACAGACAA,0.285
10,AAAAACAA,0.28
11,AGTATATA,0.364
12,GGGGAGAC,-0.304
13,ATATTACC,0.276
14,AGATCGCG,0.0544
15,ATTACGGA,0.295
16,ACATGATA,0.263
17,AATAAGAT,0.075
18,CACGCTAA,0.0663
19,ATCTCTGC,0.0777
20,ATGGGAGG,-0.0823
21,AAATACTA,0.141
22,AAATATAC,0.19
23,ACTACTAT,0.255
24,ATTTGTCA,0.313
25,AATAATGC,0.216

row,Sequence,PBM E-score
1,CTCCTTCC,-0.171
2,CATTGTAA,0.172
3,ACTTGGGC,-0.119
4,ATGAATTG,0.208
5,TATTGACA,0.0463
6,AAACGGAG,0.0915
7,GACAAAAA,0.315
8,CGCATTGA,0.125
9,AAATAATC,0.0637
10,ATACCAAC,0.202
11,AGCAAAGC,0.0118
12,GTTCACGA,0.0641
13,GCATTACA,0.1
14,CATTGTTC,0.125
15,AGTGCATC,-0.0272
16,CAAATACC,0.0818
17,CAATATAC,0.112
18,GTTTAATA,0.272
19,GTAGTTTA,0.203
20,GAGTCATC,-0.00184
21,ACACTGAT,0.0678
22,AAGAACAC,0.147
23,CAGAAACC,0.0742

# From the supplement of paper PMC3334620
